hNpr1 antagonist: blocks ANP-stimulated signaling of human Npr1 receptor | P16066 | HEK293 hNpr1 GloSensor cGMP, ANP-stimulated luminescence | Potency, µM (top dose mostly 46.3 µM), for inactives: top-dose activity change, negative = inhibition, most hits filed as inhibitors | 76,000 tested, 1.6% active; calls by dose curve; also: nearly all actives have a fitted effect of over 60% in size
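Compound pre-incubated 30 min at room temperature on GloSensor-loaded HEK293 cells stably carrying hNpr1 and the pGS-40F cGMP biosensor. Stimulation uses hNppA at 0.1 nM final; luminescence is taken at baseline and 20 min post-agonist.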
SNCA viab count: cell viability loss counter-screen; HEK-293-SNCA-luc viability, GF-AFC fluorescence, 24 h; 150,000 tested, 0.12% active; AID 1671193; Potency, µM (highest dose often 57.1 µM), for inactives: top-dose activity change, negative = cytotoxicity, hits mostly cytotoxic;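 also: 0% = DMSO-treated cells and -100% = medium-only wells without cells; nearly all actives have a fitted effect of over 30% in size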
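Cytotoxicity counterscreen: after 24 h compound treatment of genome-edited SNCA-luciferase HEK-293 cells, live-cell protease substrate GF-AFC read by fluorescence after 30 min; activity scaled between DMSO (0%) and medium-only (-100%), curves Hill-fitted.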
3T3 cytotox: kills NIH 3T3 cells; 94,000 tested, 4.3% active; AID 1345082; Potency, µM (highest dose often 96.7 µM), for the others: at the highest dose activity change, negative = cytotoxicity, actives largely listed as inhibitors; NIH 3T3 viability, CellTiter-Glo ATP luminescence, 48-72 h; also: nearly all actives have a fitted effect of over 55% in size
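Cytotoxicity is measured as loss of cellular ATP: NIH 3T3 cells (400/well) are exposed to compound for 48 or 72 hr at 37 °C, then CellTiter-Glo luminescence is imaged after 10 min at room temperature.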
SNCA expr inh: SNCA gene expression inhibition; HEK-293 SNCA-luciferase knock-in, luminescence, 24 h; Potency, µM (top dose mostly 57.2 µM), inactives show top-dose activity change, negative = inhibition, most hits filed as inhibitors; 140,000 tested, 0.17% active; AID 1671194;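 also: plate controls were DMSO cells for no effect and cell-free wells for full effect; nearly all actives have a fitted effect of over 45% in size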
FLuc inh: Photinus pyralis luciferase inhibition; P08659; purified P. pyralis luciferase, luminescence, biochemical; Potency, µM (highest dose often 115 µM), usual class: inhibitors; 76,000 tested, 2.5% active; also: nearly all actives have a fitted effect of over 65% in size
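Purified 10nM P. pyralis luciferase with 10uM D-luciferin and 10uM ATP in 50mM Tris acetate pH 7.5, 10mM Mg acetate, 0.01% Tween-20, 0.05% BSA. qHTS titration; luminescence read by CCD imager.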
HEK cytotox: kills HEK 293 cells; HEK 293 viability, ATP luminescence (CellTiter-Glo), 48-72 h; 94,000 tested, 6.6% active; Potency, µM (titrated, usually from 115 µM), without a hit: at the highest dose activity change, negative = cytotoxicity, actives largely listed as inhibitors; also: nearly all actives have a fitted effect of over 60% in size
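Viability of HEK 293 cells, plated at 250 cells/well, was judged by cellular ATP after compound treatment for 48 or 72 hr. Luminescence was imaged 10 min after CellTiter-Glo addition at room temperature.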
Active calls of the source: *; i = inactive; ? = inconclusive; · = no result given; [ ] = remark or other dose. This is a sample that favours compounds with a hit; in the whole collection about 7.4% have one here. Unless noted, calls follow the shape of the dose curve; as a rule, active = well fitted curve in the direction sought with a large enough effect; inconclusive = small, poorly fitted or top-dose-only effect, or another doubt; inactive = no such curve, though single readings can be large; an effect the other way counts as inactive or inconclusive. Unless noted, % is scaled to controls: 0 for no effect and ±100 for the full control effect; potency is read from the fitted curve at half-maximal effect.

SMILES	hNpr1 antagonist	SNCA viab count	3T3 cytotox	SNCA expr inh	FLuc inh	HEK cytotox
CN(C)c1ccc(CN2CCC3(C2)C(=O)N(c2ccccc2)c2ccccc23)cc1 (stereo not given)	·	-26%	45µM*	-19%	·	?
O=C1Nc2ccccc2C12CCN([S+](=O)([O-])c1ccsc1)CC2	-28%	-19%	-8%	-13%	i	45µM*
COCCN1C(=O)N(C2Cc3ccccc3C2)C(=O)C12CCN(Cc1ccc(CO)o1)CC2	-15%	3%	5%	-15%	i	6%
Cc1nn(C)c2nc(NCCCOC3CCCC3)sc12	?	3%	?	15%	35µM*	32µM*
O=C(c1cccc2[nH]ccc12)N1CC(Oc2ccc(-c3nc(-c4ccccc4)no3)cc2)C1	-27%	?	?	-6%	16µM*	?
CN(C1CCc2nn(CC3CC3)c(=O)n2CC1)S(=O)(=O)c1cccc(F)c1 (stereo not given)	·	17%	-27%	9%	·	-13%
Cc1cc(S(=O)(=O)N2CCC(n3cnnc3-c3ccccc3)CC2)ccc1F	-28%	3%	-23%	?	i	-23%
CN(C)c1ccc(C(=O)N[C@H]2C[C@@H](c3nc(-c4ccc5c(c4)OCO5)no3)N(C)C2)cc1	-19%	-17%	?	8%	i	?
COc1ccccc1-c1cc2c(nc1-c1ccccc1)nc(C(=O)NCCN(C)C)n2C	?	-16%[87.6 µM]	35µM*	8%[87.6 µM]	i	?
COc1cccc(NC(=O)[C@@H]2C[C@@H](c3ccc(F)cc3)N(Cc3ccccc3)C2)c1	?	-28%[87.6 µM]	32µM*	-36%[87.6 µM]	i	?
COCCCNC(=O)C1CCCN1Cc1cccc(-c2ccc(C)c(Cl)c2)c1 (stereo not given)	·	·	40µM*	·	·	?
Cc1nnc(CN2CCOc3c(O)cc(-c4ccccc4C)cc3C2)s1	-1%	-20%	?	0%	i	?
CC(=O)N1Cc2ccccc2CC2(CCN(Cc3ccncc3)C2)C1 (stereo not given)	·	10%	-10%	?	·	-16%
Cc1ccc(C(=O)N2CCCC3(COc4ccccc4C(=O)N3)C2)cc1 (stereo not given)	-15%[70.6 µM]	-6%[87.6 µM]	?	-5%[87.6 µM]	i	63µM*
COc1cc(C(=O)N2CCN(c3cc(-c4ccc(Cl)cc4)[nH]n3)CC2)cc(OC)c1OC	?	2%	25µM*	-9%	i	?
CCNC(=O)N(C1CC1)C1CCOC2(CCN(C(=O)Cc3ccccc3F)CC2)C1 (stereo not given)	1%	0%	4%	1%	i	i
CCc1nc(CN2CC[C@@H](c3ccc4c(c3)OCO4)[C@H](O)C2)c(C)[nH]1	-3%	0%	-29%	3%	i	-7%
Cc1ccc(C(=O)N2CCc3[nH]nc(C(=O)NCCCc4ccccc4)c3C2)cc1F	·	8%	?	?	·	?
N#Cc1cccc(NC(=O)N[C@H]2[C@H](O)[C@@H](N3CCC(Cc4ccccc4)CC3)[C@@H]3OC[C@H]2O3)c1	-8%	3%	?	-10%	i	?
CCOCCNC(=O)C1CCCN(Cc2cccc(-c3ccccc3OC)c2)C1 (stereo not given)	·	-8%	?	-2%	·	40µM*
Cc1cccc(CNC(=O)C2CC(c3ccc(F)c(C)c3)CN(C(=O)c3ccccc3)C2)c1 (stereo not given)	-4%	3%	25µM*	-16%	i	40µM*
COc1cc(F)ccc1-c1nccc2c(=O)cc(-c3cnn(C)c3)oc12	-1%[70.6 µM]	?	?	-20%[87.6 µM]	i	?
COc1ccc(Nc2ccnc(N3CC4CCC(C3)N4CC(F)(F)F)n2)cc1	·	-9%	40µM*	1%	·	32µM*
CCn1ncc(NC(=O)Cn2ncc3cc(-c4cccc(OC)c4)ccc32)n1	?	-22%	-67%	59%	?	-57%
Cc1c(-c2ccccc2F)[nH]c2ccc(CNC(=O)CCN3CCCO3)cc12	-15%	-25%	?	49%	16µM*	?
SMILES	hNpr1 antagonist	SNCA viab count	3T3 cytotox	SNCA expr inh	FLuc inh	HEK cytotox
Cc1nn2c(c1-c1ccccc1-c1ccccc1)N(Cc1ccc(C(=O)O)s1)CCC2	2%[70.6 µM]	3%[87.6 µM]	-9%[138 µM]	-15%[87.6 µM]	i	?
COc1ccc(-c2cc(N3CCC(NC(=O)c4ccncc4)C3)n[nH]2)cc1 (stereo not given)	2%	-11%	-24%	22%	?	?
Cc1ccc(-c2ccc(C(=O)NCCCn3ccnc3C(C)C)cn2)cc1C	-5%	-3%	?	4%	?	40µM*
Cc1ncccc1-c1nc2cc(C(=O)NCC3CCCCC3)ccc2o1	·	9%	-29%	22%	·	-15%
CCCCCOc1ccccc1/C(=C\SC)n1ccnc1	·	3%[23.9 µM]	·	7%[25.6 µM]	·	·
CN(C)C(=O)N1CCCC(c2nn(-c3ccccn3)c(=O)[nH]2)C1 (stereo not given)	·	4%[87.6 µM]	4%[138 µM]	28%[87.6 µM]	·	-3%[172 µM]
O=C1NC(=NC2CCCCC2)C2(CCCN(Cc3ccc(F)cc3)C2)N1c1cccnc1 (stereo not given)	·	-5%	?	-14%	·	?
Cn1cccc1C(=O)N1CC(Oc2ccc(-c3nc(-c4ccccc4)no3)cc2)C1	-15%	-7%	-27%	18%	?	?
Cc1cccc(NC(=O)Cn2c(-c3cnccn3)nc(C)c(C)c2=O)c1C	-5%	-10%	-13%	-4%	i	0%
O=C(Nc1cccc(F)c1)N1CCC2(CC1)CC(OCC1CC1)CCO2 (stereo not given)	-1%	-8%[12.5 µM]	?	2%	i	-13%
O=C(NCc1cccc(C(F)(F)F)c1)C1CCN(c2ccnc3ccnn23)CC1	·	0%	?	6%	·	35µM*
CC(NC(=O)[C@H](Cc1ccccc1)NC(=O)OCc1ccccc1)C(=O)CF (stereo not given in full)	·	-42%	·	·	·	·
COc1cccc(CN2CCc3nc(C(=O)Nc4cccnc4)oc3CC2)c1	?	1%[87.6 µM]	?	102%[87.6 µM]	22µM*	?
CC1=C[C@@H](CNC(=O)CC2(CC(=O)O)CCCC2)[C@H](C(C)C)C[C@H]1Cc1nc2ccccc2n1C	1%	?	?	-1%	i	?
Cc1ccc(Nc2ccnc(N3CCC(NC(=O)N(C)C)CC3)n2)cc1	·	-9%[87.6 µM]	45µM*	-11%[87.6 µM]	·	?
CN(c1cc(=O)c2ccnc(-c3cncnc3)c2o1)C1CCOCC1	1%[70.6 µM]	5%[87.6 µM]	79µM*	-19%[87.6 µM]	i	i
CCN1c2cc(C(=O)NCCC3=CCCCC3)ccc2C(=O)N2CCCCCC21 (stereo not given)	-7%	15%[12.5 µM]	?	10%	i	?
NC1(C(=O)NC(CCO)c2ccc(Cl)cc2)CCN(c2ncnc3[nH]ccc23)CC1 (stereo not given)	·	-6%	·	·	·	·
